{"source": "PubChem BioAssay AID602450", "about": "(National Center for Advancing Translational Sciences (NCATS), 2012)", "note": "Calls of active or inactive are those of the source. Calls follow the shape of the full dose curve.", "data": [{"assay": "qHTS Assay for Inhibitors of Influenza NS1 Protein Function: Viral Replication TCID50 SAR for Probe", "conditions": "Influenza virus replication in cells, TCID50 titer reduction", "from_the_text": "Influenza is a world-wide public health problem and emerging forms of the virus have the potential to cause a pandemic of equal or greater magnitude to the outbreaks recorded in 1918, 1957 or 1968. Vaccine development is proceeding and there also exist two classes of anti-influenza compounds. However these therapeutic modalities are neither fully effective nor widely enough available to fulfill global needs. In addition their potential usefulness against newly emergent strains is not known. Efforts are needed to develop novel agents against influenza virus, including broad-spectrum agents. Identification of small molecules that inhibit NS1 function either directly or by interfering with specific cellular pathways may be a key to increasing our defense against the virus.\nWe have miniaturized and optimized a cell based assay in which NS1 from influenza A is expressed in the budding yeast S. cerevisiae. NS1 is a multi-functional protein that counters the host innate immune response and facilitates viral versus cellular gene expression. Expression of NS1 causes a pronounced slow growth phenotype in yeast due to its intrinsic molecular activities. Small molecules that suppress the slow growth phenotype can be identified by a straightforward growth recovery assay using optical density (OD) as the measurement. The same yeast strain not expressing NS1 was used as positive control in the yeast growth recovery assay.\nHits resulting from this primary screen and other follow-up screens, were tested in two concentrations in this viral replication assay.\nNIH Chemical Genomics Center [NCGC]\nNIH Molecular Libraries Probe Centers Network [MLPCN]\nAssay Submitter (PI): Daniel Engel, University of Virgina\nCell monolayers were infected at an m.o.i. of 0.1 for 48 h in the presence or absence of the compound, which was added at the beginning of infection. Virus titres were determined by TCID50 analysis (Reed, L. J. & Muench, H. (1938). A simple method of estimating fifty per cent endpoints. Am J Epidemiol 27, 493-497).", "values": [{"molecule": "Cc1nn(-c2ccc(Cl)cc2)c2nc(N)c(C#N)c(-c3ccc(O)c(O)c3)c12", "Potency": "279 nM (active)"}, {"molecule": "COc1cc(-c2ccnc3c2c(C)nn3-c2cccc(C(F)(F)F)c2)ccc1O", "Potency": "82.7 nM (active)"}, {"molecule": "Cc1ccc(-n2nc(C)c3c(-c4ccc(O)c(O)c4)c(C#N)c(N)nc32)cc1C", "Potency": "234 nM (active)"}, {"molecule": "COc1cc(-c2c(C#N)c(N)nc3c2c(C)nn3-c2ccc(F)cc2)ccc1O", "Potency": "101 nM (active)"}, {"molecule": "COc1cc(-c2ccnc3c2c(C)nn3-c2ccc(C(F)(F)F)cc2)ccc1O", "Potency": "155 nM (active)"}]}]}
